Inconclusive results are not listed. Activity calls are given as the source filed them. Unless noted, calls follow the shape of the dose curve; as a rule, active = well fitted curve in the direction sought with a large enough effect; inconclusive = small, poorly fitted or top-dose-only effect, or another doubt; inactive = no such curve, though single readings can be large; an effect the other way counts as inactive or inconclusive.
Columns and labels:
[1] = S16 Schwann cell viability assay (CellTiter-Glo assay) (AID 624031); conditions: S16 rat Schwann cells viability, 24 h; series mostly up to 57.5 µM;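 also: native untransfected S16 rat Schwann cells; nearly all actives have a fitted effect of over 70% in size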
In short: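 Counter-screen for cytotoxicity: parental S16 rat Schwann cells lacking the PMP22 reporters, treated 24 h with compound, viability from cellular ATP by CellTiter-Glo luminescence, normalized to DMSO (0%) and no-cell wells.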

[2] = S16 Schwann cell PMP22 intronic element firefly luciferase assay (AID 624032); conditions: S16 rat Schwann cells, PMP22 element FLuc, 24 h; series mostly up to 57.5 µM; also: nearly all actives have a fitted effect of over 30% in size
In short: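 Rat S16 Schwann cells stably carrying a PMP22 intronic element-driven Fluc reporter were seeded overnight, then exposed to compounds for 24 h at 37 °C. Luminescence was normalized to PTC124 (positive control) and DMSO (0% activity).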

[3] = S16 Schwann cell PMP22 intronic element beta-lactamase assay (AID 624044; calls by dose curve; also: nearly all actives have a fitted effect of over 15% in size); conditions: S16 rat Schwann cells, PMP22 element beta-lactamase FRET, 24 h; series mostly up to 38.3 µM
In short: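 Beta-lactamase reporter under a PMP22 intronic regulatory element in stable S16 rat Schwann cells; 24 h compound exposure. 460 nm blue signal normalized between DMSO (0%) and potassium clavulanate, with 535 nm FRET tracking viability; curves classed by r2 and response.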

AA1029 = assay: qHTS profiling for inhibitors of Plasmodium falciparum proliferation (AID 504749); also: potency is read from the fitted curve at half-maximal effect; nearly all actives have a fitted effect of over 60% in size; conditions: P. falciparum in erythrocytes, SYBR Green DNA, 72 h; series mostly up to 28.7 µM
In short: (§1)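 Quantitative HTS: compounds pinned into medium, infected erythrocytes added (0.3% parasitemia, 2.5% hematocrit), 72 h culture at 37 C under 5% CO2. Saponin/Triton lysis with SYBR Green I, overnight RT, then fluorescence read.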

CP211 = assay: as above; conditions: P. falciparum in erythrocytes, SYBR Green DNA, 72 h; series mostly up to 28.7 µM
In short: as §1

CP217 = assay: as above; conditions: P. falciparum in erythrocytes, SYBR Green DNA, 72 h; series mostly up to 28.7 µM
In short: as §1

CP260 = assay: as above; conditions: P. falciparum in erythrocytes, SYBR Green DNA, 72 h; series mostly up to 28.7 µM
In short: as §1

CP297 = assay: as above; conditions: P. falciparum in erythrocytes, SYBR Green DNA, 72 h; series mostly up to 28.7 µM
In short: as §1

CP315 = assay: as above; conditions: P. falciparum in erythrocytes, SYBR Green DNA, 72 h; series mostly up to 28.7 µM
In short: as §1

FAB9 = assay: as above; conditions: P. falciparum in erythrocytes, SYBR Green DNA, 72 h; series mostly up to 28.7 µM
In short: as §1

ICS = assay: as above; conditions: P. falciparum in erythrocytes, SYBR Green DNA, 72 h; series mostly up to 28.7 µM
In short: as §1

JCK = assay: as above; conditions: P. falciparum in erythrocytes, SYBR Green DNA, 72 h; series mostly up to 28.7 µM
In short: as §1

N140 = assay: as above; conditions: P. falciparum in erythrocytes, SYBR Green DNA, 72 h; series mostly up to 28.7 µM
In short: as §1

PC15 = assay: as above; conditions: P. falciparum in erythrocytes, SYBR Green DNA, 72 h; series mostly up to 28.7 µM
In short: as §1

TAB165 = assay: as above; conditions: P. falciparum in erythrocytes, SYBR Green DNA, 72 h; series mostly up to 28.7 µM
In short: as §1

[4] = NS1 protein of Zika virus - qHTS assay to identify small molecule inhibitors in human HEK 293 cells (AID 1347053); conditions: HEK293 ZIKV MR766 infection, NS1 TR-FRET, 24 h; series mostly up to 46.1 µM; also: nearly all actives have a fitted effect of over 55% in size
In short: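 Read-out is a two-antibody TR-FRET for ZIKV NS1, normalized between uninfected cells and infected cells. Compound added 1 h before MR766 infection at MOI 0.5; human HEK 293 cells incubated 24 h, 37 C.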

[5] = qHTS of pediatric cancer cell lines to identify multiple opportunities for drug repurposing: Primary screen for TC32 cells (AID 1347089); conditions: TC32 Ewing sarcoma viability, CellTiter-Glo luminescence, 48 h; series mostly up to 45.8 µM; also: nearly all actives have a fitted effect of over 60% in size
In short: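 Luminescent CellTiter-Glo read-out of metabolically active TC32 cells after 48 h compound exposure. Primary: MIPE 11-point, 0.78 nM–46 µM; NPC 8-point, 0.59 nM–46 µM. Confirmatory: 11-point dilutions.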

[6] = qHTS of pediatric cancer cell lines to identify multiple opportunities for drug repurposing: Primary screen for Saos-2 cells (AID 1347097); conditions: Saos-2 viability, CellTiter-Glo ATP luminescence, 48 h; also: potency is read from the fitted curve at half-maximal effect; nearly all actives have a fitted effect of over 40% in size
In short: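 Plated cells (500-1,000 per well, growth media) were allowed to settle for 5 hours, treated with compound dilutions for 48 hours, then lysed with CellTiter-Glo for 15 min at room temperature before luminescence reading.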

MCC-13 = assay: qHTS assay to identify novel small-molecules to repurpose for Merkel cell carcinoma treatment (AID 1296009); conditions: MCC and control cell lines, CellTiter-Glo viability, 72 h; series mostly up to 46 µM; also: nearly all actives have a fitted effect of over 60% in size
In short: (§2)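 Viability readout: ATP luminescence (CellTiter-Glo) after 72 hr drug exposure at 37 degree celsius. Dose-response format was 8 points for NPC and 11 points for MIPE; data normalized to in-plate controls.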

MCC-26 = assay: as above; conditions: MCC and control cell lines, CellTiter-Glo viability, 72 h; series mostly up to 46 µM
In short: as §2

Measured: Potency

O=C(CC1NCCC[C@H]1O)Cn1cnc2cc(Br)c(Cl)cc2c1=O (stereo not given in full)
active: AA1029 1000 nM | CP211 3380 nM | CP217 3160 nM | CP260 2510 nM | CP297 3380 nM | CP315 3010 nM | FAB9 1000 nM | ICS 1120 nM | JCK 2820 nM | N140 3160 nM | PC15 891 nM | TAB165 1000 nM
inactive: [1] | [2] | [3]

CS(=O)(=O)c1ccc(-c2cn3ccccc3n2)cc1
active: [6] 16800 nM
inactive: [4] | [5] | MCC-13 | MCC-26
